These results are taken from PubChem BioAssay (Tox21).

Assay [1] is described as follows: Nuclear factor erythroid 2-related factor 2/antioxidant responsive element (Nrf2/ARE) small molecule agonists: qHTS cell viability counter screen in human keratinocytes (AID 1919968; active = well fitted curve in the direction sought with a large enough effect in the repeat runs; an effect the other way counts as inactive or inconclusive; note: nearly all actives have a fitted effect of over 55% in size; note: potency is the fitted concentration of half-maximal effect). A digest of the protocol: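 Cells of the KeratinoSens line were plated at 1,500 per well and left for 5 h before compound transfer from DMSO stocks. After a 23 h incubation (37 C, 5% CO2), CellTiter-Fluor was added. Signal was taken as fluorescence intensity 1 h later.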

Assay [2] in a line: Nuclear factor erythroid 2-related factor 2/antioxidant responsive element (Nrf2/ARE) small molecule agonists: luciferase reporter gene qHTS assay in human keratinocytes (AID 1919969). Note: nearly all actives have a fitted effect of over 35% in size. Note: potency is the fitted concentration of half-maximal effect.
For assay [3], the target named is KiSS-1 receptor (Homo sapiens) (UniProt Q969F8). Nature of the assay: Human kisspeptin (KISS1R) small molecule agonists, calcium flux assay in KISS1R-HEK293 cells (AID 1920064; active = well fitted curve in the direction sought with a large enough effect in the repeat runs; an effect the other way counts as inactive or inconclusive). The procedure, abridged:
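Cell line: HEK293, stable human KISS1R. Dye loading 1 h at 37 C after 18 h culture. Read: kinetic fluorescence, 480/540 nm, 3 min at 1 s intervals.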
For orientation: Calcium assays in cells follow changes in intracellular calcium, usually with a dye or a luminescent sensor.

Assay [4] is described as follows: G protein-coupled receptor (GPCR) small molecule agonists, calcium flux assay: HEK293 wild type cell line counter screen (AID 1920065). A digest of the protocol:
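Tox21 10K compounds, 15 concentrations each in triplicate, pin-transferred in DMSO onto dye-loaded cells; kinetic read at 480/540 nm for 3 min, 1 s intervals.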

Assay [5] in a line: p53 small molecule agonists, cell-based qHTS assay with human liver microsomes (AID 1963577). The procedure, abridged:
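Cells carrying a p53-responsive bla reporter were rested 5 h (37 C, 5% CO2) before compound transfer. Human liver microsomes plus NADPH, 0.5 mg/mL final apiece, supplied metabolism during the 16 h 37 C exposure.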
For orientation: qHTS replaces the single test concentration by a dilution series.

A short description of assay [6]: p53 small molecule agonists, cell-based qHTS assay with human liver microsomes: qHTS cell viability counter screen (AID 1963579). Note: nearly all actives have a fitted effect of over 45% in size. Note: potency is the fitted concentration of half-maximal effect. A digest of the protocol: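 Seed p53RE-bla cells at 4,000 per well; incubate 5 h at 37 C; add compound, human liver microsomes and NADPH; incubate 16 h at 37 C; add CellTiter-Glo; after 30 min at room temperature, read luminescence.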

Assay [7] can be described thus: p53 small molecule agonists, cell-based qHTS assay with rat liver microsomes: qHTS cell viability counter screen (AID 1963580). Note: nearly all actives have a fitted effect of over 45% in size. A digest of the protocol: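 Cytotoxicity counter screen: intracellular ATP read by CellTiter-Glo luminescence in the p53 reporter wells. HCT-116 p53RE-bla cells were treated for 16 h at 37 C alongside rat liver microsomes and NADPH, each 0.5 mg/mL final.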

Assay [8] in a line: p53 small molecule agonists, cell-based qHTS assay: qHTS cell viability counter screen (AID 1963581). Note: nearly all actives have a fitted effect of over 45% in size. A digest of the protocol:
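ATP content measured by luminescence in HCT-116 p53RE-bla cells treated 16 h at 37 C, same wells as the reporter screen.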

Assay [9] is described as follows: p53 small molecule agonists, cell-based qHTS assay (AID 1963582; active = well fitted activation curve with a large enough effect in the signal ratio in the repeat runs, not every such curve was filed as active; the % refers to the signal ratio). A digest of the protocol:
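16 h compound exposure (37 C) of p53 response element–bla cells, preceded by 5 h recovery at 37 C/5% CO2; read-out via LiveBLAzer B/G FRET substrate, 2 h RT, fluorescence intensity.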

Assay [10] addresses 5-hydroxytryptamine receptor 2A (Homo sapiens) (UniProt P28223). Nature of the assay: 5-hydroxytryptamine receptor 2A (HTR2A) small molecule antagonists, cell-based qHTS assay (AID 1963586). Note: nearly all actives have a fitted effect of over 45% in size. Note: potency is the fitted concentration of half-maximal effect. A digest of the protocol: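 CHO cells stably expressing human HTR2A were plated for 18 h at 37 C, then loaded with calcium dye for 1 h. Compounds were preincubated 5 min at room temperature before DOI (4 nM solution) was added. Kinetic fluorescence was read for 3 min.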

Assay [11] has the same target. Nature of the assay: 5-hydroxytryptamine receptor 2A (HTR2A) small molecule agonists, cell-based qHTS assay (AID 1963587). Note: nearly all actives have a fitted effect of over 30% in size. A digest of the protocol: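 Kinetic calcium-flux fluorescence (2 min, 1 sec intervals) after compound addition in agonist mode. HTR2A-CHO cells were cultured 18 h, then dye-loaded 1 h at 37 C.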
Assay [12] concerns the target Muscarinic acetylcholine receptor M1 (Homo sapiens) (UniProt P11229). The assay can be described thus: Cholinergic receptor muscarinic 1 (CHRM1) small molecule antagonists, cell-based qHTS assay (AID 1963588). Note: nearly all actives have a fitted effect of over 40% in size. A digest of the protocol:
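Compounds were tested at 15 concentrations in three independent runs. Dye-loaded CHRM1-CHO cells were exposed 5 min at room temperature before stimulation by acetylcholine added at 50nM. Intracellular calcium was read kinetically on FDSS for 3 min.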

The target is the same in assay [13]. The assay can be described thus: Cholinergic receptor muscarinic 1 (CHRM1) small molecule agonists, cell-based qHTS assay (AID 1963589). Note: nearly all actives have a fitted effect of over 35% in size. The procedure, abridged:
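Homogeneous fluorescence calcium flux, agonist mode. Human M1-expressing CHO cells; compound dosed at 15 concentrations, three independent runs; signal sampled every 1 sec.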

Assay [14] can be described thus: cAMP Responsive Elements (CRE) small molecule agonists, cell-based qHTS assay (AID 1963590). A digest of the protocol: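 HEK 293T cells stably bearing CRE-bla were plated at 2,000 cells per well and rested 18 h. Compounds, positive controls or DMSO were added for 3 h at 37 C. LiveBLAzer B/G substrate was then loaded for 2 h at room temperature.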
The nature of assay [15]: cAMP Responsive Elements (CRE) small molecule antagonists, cell-based qHTS assay (AID 1963591; active = well fitted inhibition curve with a large enough effect in the signal ratio in the repeat runs, not every such curve was filed as active; the % refers to the signal ratio). A digest of the protocol: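 First, CRE-bla HEK293T cells settled 18 h at 37 C. Next, compound and 0.25 uM final NKH477 were applied for 3 h. Last, LiveBLAzer B/G substrate was loaded for 2 h at room temperature.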
Assay [16] addresses Beta-2 adrenergic receptor (Homo sapiens) (UniProt P07550). Nature of the assay: Adrenergic beta2 receptor (ADRB2) small molecule antagonists, cell-based qHTS assay (AID 1963592). For activity change, negative = inhibition: series mostly up to about 92 µM. Note: nearly all actives have a fitted effect of over 50% in size. Note: potency is the fitted concentration of half-maximal effect. The procedure, abridged:
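Assay format: CHO-ADRB2 cells, 18-20hr seeding at 37C/5% CO2, then compound plus 1nM isoproterenol agonist mix for 0.5hr RT. Homogeneous time-resolved fluorescence cAMP detection after 1hr, expressed as 665/615 nm ratio.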

In assay [17] the target is D(2) dopamine receptor (Homo sapiens) (UniProt P14416). The assay can be described thus: Dopamine D2 receptor (DRD2) small molecule agonists, cell-based qHTS assay (AID 1963594). Note: nearly all actives have a fitted effect of over 35% in size. A digest of the protocol: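 cAMP accumulation in DRD2-HEK293 cells measured by HTRF after 1 h detection; compounds added 10 min before NKH477 (200nM […]) forskolin-analogue stimulation, 30 min at room temperature, with Ro20-1724 present at 0.1 mM final.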

Assay [18] has the same target. Nature of the assay: Dopamine D2 receptor (DRD2) small molecule antagonists, cell-based qHTS assay (AID 1963595; active = well fitted inhibition curve with a large enough effect in the signal ratio in the repeat runs, with a control signal flat; the % refers to the signal ratio; note: potency is the fitted concentration of half-maximal effect). A digest of the protocol: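 Antagonist mode in DRD2-HEK293 cells: after compound addition with 0.1 mM Ro20-1724, cells received quinpirole (12 nM) and NKH477 (200 nM) for 30 min at room temperature; HTRF cAMP read after 1 h detection.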
The nature of assay [19]: p53 small molecule agonists, cell-based qHTS assay with rat liver microsomes (AID 1963578). A digest of the protocol: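 Fluorescence from a beta-lactamase reporter under a p53 response element was measured after cells had been incubated 16 h at 37 C with test compound and rat liver microsomes plus NADPH (0.5 mg/mL final each).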
Assay [20] concerns the target Beta-2 adrenergic receptor (Homo sapiens) (UniProt P07550). Nature of the assay: Adrenergic beta2 receptor (ADRB2) small molecule agonists, cell-based qHTS assay (AID 1963593).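 Note: CHO cells stably overexpressing human ADRB2.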 The procedure, abridged: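 CHO cells stably over-expressing ADRB2 were plated overnight at 37C, then dosed with compounds plus a stimulation mix containing 100uM IBMX and 25uM Ro-20-1724 for 0.5hr at room temperature. cAMP was measured by HTRF competition, 1hr.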

Unmarked numbers belong to inactive results. Inconclusive results are not listed. The source made the active and inactive calls. Unless noted, calls come from the whole dose curve.
% is set by controls: 0 for no effect and ±100 for the full control effect.

Sequence of D(2) dopamine receptor (Homo sapiens) (P14416 whole entry, looked up): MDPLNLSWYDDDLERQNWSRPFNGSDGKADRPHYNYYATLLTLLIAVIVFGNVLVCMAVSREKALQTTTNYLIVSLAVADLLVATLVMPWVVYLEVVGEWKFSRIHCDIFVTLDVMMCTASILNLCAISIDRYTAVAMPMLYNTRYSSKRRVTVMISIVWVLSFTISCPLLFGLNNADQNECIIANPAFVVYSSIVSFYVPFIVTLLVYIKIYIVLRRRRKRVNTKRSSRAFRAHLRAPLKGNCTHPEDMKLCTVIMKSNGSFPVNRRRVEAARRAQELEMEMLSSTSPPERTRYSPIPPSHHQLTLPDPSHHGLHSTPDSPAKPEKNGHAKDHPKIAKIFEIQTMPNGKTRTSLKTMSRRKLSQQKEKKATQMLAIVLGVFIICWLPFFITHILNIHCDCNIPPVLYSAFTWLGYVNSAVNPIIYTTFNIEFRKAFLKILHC
Sequence of KiSS-1 receptor (Homo sapiens) (Q969F8 whole entry, looked up): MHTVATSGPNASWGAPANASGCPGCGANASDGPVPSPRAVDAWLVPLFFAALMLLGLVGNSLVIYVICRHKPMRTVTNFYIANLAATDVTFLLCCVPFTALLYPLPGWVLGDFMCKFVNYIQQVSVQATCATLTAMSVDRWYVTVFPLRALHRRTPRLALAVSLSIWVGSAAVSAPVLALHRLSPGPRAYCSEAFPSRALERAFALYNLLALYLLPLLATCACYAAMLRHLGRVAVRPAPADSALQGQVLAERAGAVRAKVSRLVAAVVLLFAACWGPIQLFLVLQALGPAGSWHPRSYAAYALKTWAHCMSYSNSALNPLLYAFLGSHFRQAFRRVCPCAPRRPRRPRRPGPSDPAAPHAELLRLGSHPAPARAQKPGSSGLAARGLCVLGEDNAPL
Sequence of Muscarinic acetylcholine receptor M1 (Homo sapiens) (P11229 whole entry, looked up): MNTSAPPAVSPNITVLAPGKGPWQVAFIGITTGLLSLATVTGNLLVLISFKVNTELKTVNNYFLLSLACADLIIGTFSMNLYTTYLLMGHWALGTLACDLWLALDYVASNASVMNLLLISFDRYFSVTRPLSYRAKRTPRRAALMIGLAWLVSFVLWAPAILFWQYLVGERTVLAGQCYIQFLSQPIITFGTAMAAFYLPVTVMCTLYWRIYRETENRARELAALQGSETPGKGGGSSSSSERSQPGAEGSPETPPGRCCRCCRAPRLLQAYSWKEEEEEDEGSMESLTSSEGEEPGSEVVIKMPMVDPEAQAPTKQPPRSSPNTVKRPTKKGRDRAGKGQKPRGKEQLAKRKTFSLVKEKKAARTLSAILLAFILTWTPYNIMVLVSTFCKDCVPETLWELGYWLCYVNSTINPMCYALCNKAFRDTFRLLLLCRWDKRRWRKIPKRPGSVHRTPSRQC
Sequence of Beta-2 adrenergic receptor (Homo sapiens) (P07550 whole entry, looked up): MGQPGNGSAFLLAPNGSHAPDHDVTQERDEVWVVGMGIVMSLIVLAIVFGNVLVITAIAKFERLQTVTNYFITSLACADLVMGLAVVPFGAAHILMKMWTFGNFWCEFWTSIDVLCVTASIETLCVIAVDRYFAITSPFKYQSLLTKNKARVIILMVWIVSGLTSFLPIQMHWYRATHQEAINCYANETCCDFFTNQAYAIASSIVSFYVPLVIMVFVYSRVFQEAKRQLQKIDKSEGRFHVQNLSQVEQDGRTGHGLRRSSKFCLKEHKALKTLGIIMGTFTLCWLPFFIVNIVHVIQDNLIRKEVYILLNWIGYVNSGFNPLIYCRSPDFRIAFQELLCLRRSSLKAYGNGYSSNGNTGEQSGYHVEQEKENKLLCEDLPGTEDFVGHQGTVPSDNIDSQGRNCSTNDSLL
Sequence of 5-hydroxytryptamine receptor 2A (Homo sapiens) (P28223 whole entry, looked up): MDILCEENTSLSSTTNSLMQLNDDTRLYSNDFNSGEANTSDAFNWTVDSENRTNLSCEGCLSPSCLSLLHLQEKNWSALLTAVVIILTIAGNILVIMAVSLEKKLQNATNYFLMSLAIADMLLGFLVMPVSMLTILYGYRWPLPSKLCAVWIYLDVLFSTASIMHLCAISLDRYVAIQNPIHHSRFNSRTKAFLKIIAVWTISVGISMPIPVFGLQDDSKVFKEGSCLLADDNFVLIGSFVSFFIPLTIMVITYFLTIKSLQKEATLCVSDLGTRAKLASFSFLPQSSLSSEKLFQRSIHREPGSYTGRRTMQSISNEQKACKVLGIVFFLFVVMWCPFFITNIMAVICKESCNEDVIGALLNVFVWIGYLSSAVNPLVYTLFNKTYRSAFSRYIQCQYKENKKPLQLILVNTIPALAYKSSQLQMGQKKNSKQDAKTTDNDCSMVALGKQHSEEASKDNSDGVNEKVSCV

`COC(=O)C1CC(=O)C(C(=O)OC)CC1=O` (centres undefined): the activity change, negative = cytotoxicity in assay [1] was 2.06% [at 8.39 µM]; in assay [6], -6.82% [at 5.99 µM]; in [7], -4.56% [at 5.99 µM]; in assay [8], -4.07% [at 5.99 µM]. Besides, in [2], the activity, positive = activation was -3.71% [at 8.39 µM]. Moreover, the activation in [3] is 0.0459% [at 6.97 µM]; in [4], -0.0233% [at 5.23 µM]; in [5], -0.316% [at 5.99 µM]; in assay [9] it was -3.72% [at 5.99 µM]; in [11] it was 7.2% [at 7.02 µM]; in assay [13], 0.037% [at 6.97 µM]. Further, the results for the activation in assay [14] and in assay [17] were 0.379% [at 8.39 µM] and -0.218% [at 8.39 µM], respectively. For the same compound, the figures for the activity, negative = inhibition in assay [10] and in [12] were 1.92% [at 5.62 µM] and 62.7% [at 5.58 µM], respectively. In addition, the activity change, negative = inhibition in assay [15] is -7.12% [at 8.39 µM]; in [16], 3.63% [at 8.39 µM]; in [18], -0.133% [at 8.38 µM].

For `O[C@@H](CNC[C@H](O)[C@H]1CCc2cc(F)ccc2O1)[C@@H]1CCc2cc(F)ccc2O1`, the Potency in assay [1] is 23.7 µM (active); in assay [10], 18.3 µM (active); in [16], 150 nM (active). Besides, the Potency result in assay [2], in assay [5], in assay [19], in [6], in [7] and in [12] was “inactive” throughout. The Potency entry in assay [14], in assay [15] and in assay [17] was “inactive” throughout. Moreover, the outcome in assay [3] and in [4] was inactive.

On to `CCOC(=O)CC`, for which the Potency result in assay [1], in assay [2], in assay [5], in [19], in assay [7] and in assay [8] was “inactive” in each case. Besides, the Potency entry in assay [9], in assay [10], in assay [11], in [12], in assay [13] and in assay [14] was “inactive” throughout. In addition, the Potency entry in assay [15], in assay [17] and in assay [18] was “inactive” throughout. Further, the result in assay [3] and in [4] was inactive.

As for `OC1(c2ccccc2)CCNCC1`, the Potency entry in assay [1], in [2], in [5], in [7], in assay [8] and in assay [10] was “inactive” each time. The Potency result in assay [11], in [12], in assay [13], in assay [14], in assay [16] and in assay [20] was “inactive” each time. Moreover, the Potency result in assay [17] and in [18] was “inactive” in each case. The result in assay [3] and in assay [4] was inactive.

Consider `O=C(CCCN1CCC(O)(c2ccc(Br)cc2)CC1)c1ccc(F)cc1`, for which the Potency entry in assay [1], in assay [2], in assay [5], in [19], in assay [7] and in assay [8] was “inactive” each time. Also, the Potency entry in assay [9], in [13], in assay [14], in [15] and in [17] was “inactive” each time. In addition, the result in assay [3] and in assay [4] was inactive. Besides, in assay [18], the Potency is 188 nM (active).

Consider `Cc1ccc(C=O)s1`, for which the Potency entry in assay [1], in [5], in assay [19], in assay [8], in assay [9] and in assay [10] was “inactive” throughout. For the same compound, the Potency entry in assay [11], in assay [12], in assay [13], in assay [14], in assay [15] and in assay [16] was “inactive” throughout. For the same compound, the Potency result in assay [20], in [17] and in assay [18] was “inactive” each time. Further, the Potency in assay [2] is 68.6 µM (active); in assay [6], 40.8 µM (active). Besides, the outcome in assay [3] and in [4] was inactive.

With `CCC(=O)C(=O)CC`, the Potency entry in assay [1], in assay [2], in assay [5], in assay [19], in assay [6] and in assay [7] was “inactive” throughout. In addition, the Potency entry in [9], in assay [10], in assay [12], in assay [14], in assay [15] and in assay [16] was “inactive” throughout. Besides, the Potency entry in [20] and in assay [17] was “inactive” each time. Moreover, the outcome in [3] and in assay [4] was inactive.
